# Test results from paper PMC11062922 (Nature Chemical Biology, 2023).
# Read-outs that look alike come from different tables or passages of the source.
# Columns and labels:
# Set-up in all cases: species or system human, MV4-11 + K-562 + COLO205 + SK-N-BE2 + OVCAR-8
# MAP2K1 = conditions: read-out: apparent Kd, compound concentrations: 100 nM and 1000 nM (sheet 'Samples'), n = 1
# MAP2K2 = conditions: read-out: apparent Kd, compound concentrations: 100 nM and 1000 nM (sheet 'Samples'), n = 1
# MAP4K5 = conditions: read-out: apparent Kd, n = 1
# MAPKAPK2 = conditions: read-out: apparent Kd, n = 1
# BUB1 = conditions: read-out: apparent Kd; compound concentrations:100 nM and 1000 nM (sheet 'Samples'); n = 1
# CSNK1A1 = conditions: read-out: apparent Kd, n = 1
# CSNK1D = conditions: read-out: apparent Kd, n = 1
# NLK = conditions: read-out: apparent Kd; compound concentrations:100 nM and 1000 nM (sheet 'Samples'); n = 1
# ERCC2 = conditions: read-out: apparent Kd, n = 1
# ADCK3 = conditions: read-out: apparent Kd, n = 1
# PIK3CD = conditions: read-out: apparent Kd, n = 1
# TAOK1 = conditions: read-out: apparent Kd; compound concentrations:100 nM and 1000 nM (sheet 'Samples'); n = 1
# EPHA5 = conditions: read-out: apparent Kd; compound concentrations:100 nM and 1000 nM (sheet 'Samples'); n = 1
# EPHA2 = conditions: read-out: apparent Kd; compound concentrations: 100 nM and 1000 nM (sheet 'Samples'), CATDS: 2.7940284559804102E-2; n = 1
# PDGFRB = conditions: read-out: apparent Kd, compound concentrations: 100 nM and 1000 nM (sheet 'Samples'), n = 1
# NQO2 = conditions: read-out: apparent Kd, n = 1
# NQO1 = conditions: read-out: apparent Kd, compound concentrations: 100 nM and 1000 nM (sheet 'Samples'), n = 1
# PDXK = conditions: read-out: apparent Kd; compound concentrations:100 nM and 1000 nM (sheet 'Samples'); n = 1
# [1] = compound concentrations:100 nM and 1000 nM (sheet 'Samples')
smiles,measurement,setting,value
N#Cc1cnc2cc(-c3cnc(CNCCN4CCOCC4)s3)ccc2c1Nc1ccc(Oc2ccccc2)cc1 [GW664114X],potency estimated from few doses,MAP2K1; CATDS: 5.9486551355906997E-2,606 nM
same,potency estimated from few doses,MAP2K2; CATDS: 6.4354786580358606E-2,499 nM
same,potency estimated from few doses,"MAP4K5; compound concentrations: 100 nM and 1000 nM (sheet 'Samples'), CATDS: 0.103025865385486",199 nM
COc1ccc(-c2nc3n(c2-c2ccncc2)CCC3)cc1.COc1ccc(-c2nc3n(c2-c2ccncc2)CCC3)cc1.O=S(=O)(O)O.O=S(=O)(O)O [SKF-104493-B2],potency estimated from few doses,MAP2K1; CATDS: 9.8642022165156204E-2,2400 nM
same,potency estimated from few doses,"MAPKAPK2; compound concentrations: 100 nM and 1000 nM (sheet 'Samples'), CATDS: 0.15746092707453499",867 nM
CC(C)c1nc(-c2ccc(F)c(NS(=O)(=O)c3c(F)cccc3F)c2)c(-c2ccnc(Nc3ccc(N4CCOCC4)nc3)n2)s1 [GSK1804250A],potency estimated from few doses,BUB1,553 nM
COc1cc2ncn(-c3cc(OCc4cccs4)c(C(N)=O)s3)c2cc1OC [GSK312948A],potency estimated from few doses,MAP4K5; [1],116 nM
Nc1nc(N)c2nc(-c3ccccc3)[nH]c2n1 [SKF-12778],potency estimated from few doses,CSNK1A1; [1],972 nM
same,potency estimated from few doses,CSNK1D; [1],2130 nM
same,potency estimated from few doses,NLK,1660 nM
N#Cc1cccc(Nc2nccc(-c3cnn4ncccc34)n2)c1 [GW778894X],potency estimated from few doses,CSNK1A1; [1],731 nM
same,potency estimated from few doses,CSNK1D; [1],199 nM
same,potency estimated from few doses,ERCC2; [1],780 nM
same,potency estimated from few doses,NLK,1560 nM
CN1CCN(c2ccc(Nc3nc(N)c(C(=O)c4ccc5c(c4)OCCO5)s3)cc2)CC1 [RO0505124-000],potency estimated from few doses,"ADCK3; compound concentrations: 100 nM and 1000 nM (sheet 'Samples'), CATDS: 0.21536092464867401",935 nM
Nc1ncc(-c2cn[nH]c2)c2scc(-c3ccc4c(c3)CCN4C(=O)Cc3ccccc3)c12 [GSK2593067A],potency estimated from few doses,"MAP4K5; compound concentrations: 100 nM and 1000 nM (sheet 'Samples'), CATDS: 8.2420323237496707E-2",674 nM
same,potency estimated from few doses,"PIK3CD; compound concentrations: 100 nM and 1000 nM (sheet 'Samples'), CATDS: 0.15776824540953199",196 nM
CS(=O)(=O)Cc1ccc(Nc2nccc(-c3c(-c4cccc(NC(=O)c5c(F)cccc5F)c4)nn4ccccc34)n2)cc1 [GSK323543A],potency estimated from few doses,"ERCC2; compound concentrations: 100 nM and 1000 nM (sheet 'Samples'), CATDS: 6.1110797752593003E-2",1570 nM
same,potency estimated from few doses,"MAPKAPK2; compound concentrations: 100 nM and 1000 nM (sheet 'Samples'), CATDS: 7.72685747843148E-2",870 nM
O=S(=O)(c1ccc(-c2ccnc3[nH]ccc23)cc1)N1CCCC1 [GSK846226A],potency estimated from few doses,TAOK1,1690 nM
CNc1nccc(-c2c(-c3ccc(F)cc3)ncn2C2CCN(C)CC2)n1 [SB-222903],potency estimated from few doses,BUB1,1920 nM
same,potency estimated from few doses,CSNK1A1; [1],139 nM
same,potency estimated from few doses,CSNK1D; [1],11.1 nM
same,potency estimated from few doses,EPHA5,465 nM
same,potency estimated from few doses,MAPKAPK2; [1],49 nM
same,potency estimated from few doses,NLK,19.1 nM
CNC(=O)c1ccccc1Nc1nc(Nc2cccc(CS(C)(=O)=O)c2)ncc1C.O=CO [GSK1520489A],potency estimated from few doses,EPHA2,66.2 nM
same,potency estimated from few doses,PDGFRB; CATDS: 9.8482456119854799E-3,1420 nM
CS(=O)(=O)c1ccc(-c2cnc(N)c(C(=O)Nc3ccccc3)n2)cc1 [VE-821],potency estimated from few doses,"ADCK3; compound concentrations: 100 nM and 1000 nM (sheet 'Samples'), CATDS: 0.149033723356022",1370 nM
CC(=O)c1c(-c2ccncc2)[nH]c(-c2ccncc2)c1C [GW493036X],potency estimated from few doses,"CSNK1A1; compound concentrations: 100 nM and 1000 nM (sheet 'Samples'), CATDS: 4.1725323261606301E-2",874 nM
same,potency estimated from few doses,CSNK1D; [1],2040 nM
same,potency estimated from few doses,NQO2; [1],1110 nM
CN1CCN(Cc2ccc(NC(=O)Nc3ccc(N(C)c4ccnc(Nc5ccc(CS(C)(=O)=O)cc5)n4)cc3)cc2)CC1.Cl [GW827654A],potency estimated from few doses,PDGFRB; CATDS: 3.4418079191200303E-2,1860 nM
Clc1ccc(-c2nn3ncccc3c2-c2ccnc(Nc3ccccc3)n2)cc1 [GW829055X],potency estimated from few doses,"CSNK1A1; compound concentrations: 100 nM and 1000 nM (sheet 'Samples'), CATDS: 3.2884610425315097E-2",1900 nM
same,potency estimated from few doses,MAP2K1; CATDS: 0.148171076580532,138 nM
same,potency estimated from few doses,MAP2K2; CATDS: 3.8918058303858701E-2,1250 nM
same,potency estimated from few doses,NQO1; CATDS: 4.2030828964441901E-2,1050 nM
Cl.Oc1ccc2ncnc(Nc3ccc(OCc4ccccc4)cc3)c2c1 [GI262866A],potency estimated from few doses,PDXK,506 nM
COc1cc2ncn(-c3cc(OCc4sccc4Cl)c(C(N)=O)s3)c2cc1OC [GSK448459A],potency estimated from few doses,MAP4K5; [1],30.8 nM
CS(=O)(=O)c1ccc(-c2nc3n(c2-c2ccncc2)CCC3)cc1 [SKF-105942],potency estimated from few doses,NQO1; CATDS: 0.13363559113377599,1480 nM
same,potency estimated from few doses,"NQO2; compound concentrations: 100 nM and 1000 nM (sheet 'Samples'), CATDS: 0.142598499620046",1270 nM
same,potency estimated from few doses,"PIK3CD; compound concentrations: 100 nM and 1000 nM (sheet 'Samples'), CATDS: 0.51073942178012399",141 nM
CCCN1CCC(Oc2cc(Nc3nc(Nc4cccc(F)c4C(N)=O)c4cc[nH]c4n3)c(OC)cc2Cl)CC1 [GSK1713088A],potency estimated from few doses,"ADCK3; compound concentrations: 100 nM and 1000 nM (sheet 'Samples'), CATDS: 0.349456505086152",604 nM
same,potency estimated from few doses,"ERCC2; compound concentrations: 100 nM and 1000 nM (sheet 'Samples'), CATDS: 0.17876672107785799",2040 nM
Cc1ccc(-n2nc(C(C)(C)C)cc2NC(=O)Nc2ccc(OCCN3CCOCC3)cc2)cc1 [BIRB0876BS],potency estimated from few doses,ADCK3; [1],48.9 nM
same,potency estimated from few doses,PIK3CD; [1],9.61 nM
Cc1ccc(NC(=O)c2ccc(Cl)cc2)cc1-c1ccc(C(=O)Nc2ccncc2)cc1 [GSK1398467A],potency estimated from few doses,"CSNK1D; compound concentrations: 100 nM and 1000 nM (sheet 'Samples'), CATDS: 0.16187565637937301",2020 nM
